Data from the supplement of paper PMC10849652.
About 7,900 targets were measured; listed, in parts, are those with a hit and a random draw of the rest. About 0.6% of all pairs of compound and target were hits.

Tests used:
Assay in all cases: log2 fold change, soluble protein after heating vs DMSO (PISA); higher = thermal stabilisation; K562 cells, 10 uM, 30 min; active = over 0.2 and 3.5 SD of the protein, either way, in both replicates (recomputed)
[1] = compound: NC(=O)Nc1cc(-c2cccc(F)c2)sc1C(=O)N[C@H]1CCCNC1
How it was run: (§1)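 K562 cells at 2×10^6 cells/mL were treated with 10 μM compound for 30 min. Aliquots were heated for 3 min across 48°C-58°C, pooled, and extracted in PBS with 0.5% NP-40 at 4°C; soluble protein was the supernatant after 21,000xg for 90 min. Soluble protein was quantified by TMTpro 16plex LC-MS/MS with channel sums equalised, and reported as log2 fold change in thermal stability against DMSO controls, with values from duplicates.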

[2] = compound: NC(=O)c1cnc(N[C@@H]2CCCC[C@@H]2N)nc1Nc1cccc(-n2nccn2)c1
How it was run: as §1

[3] = compound: NC1(c2ccc(-c3nc4ccn5c(=O)[nH]nc5c4cc3-c3ccccc3)cc2)CCC1
How it was run: as §1

[4] = compound: Nc1ccccc1NC(=O)c1ccc(CNC(=O)OCc2cccnc2)cc1 [entinostat]
How it was run: as §1

[5] = compound: O=C(CCCCCCC(=O)Nc1ccccc1)NO [vorinostat]
How it was run: as §1

[6] = compound: O=C(CCCCCCNC(=O)c1cnc(N(c2ccccc2)c2ccccc2Cl)nc1)NO [citarinostat]
How it was run: as §1

[7] = compound: O=C(O)c1ccc2c(c1)nc(Nc1cccc(Cl)c1)c1ccncc12 [silmitasertib]
How it was run: as §1

[8] = compound: O=C1NC(=O)C(c2cnc3ccccn23)=C1c1cn2c3c(cc(F)cc13)CN(C(=O)N1CCCCC1)CC2
How it was run: as §1

[9] = compound: c1cc(OCCN2CCCCC2)cc(-c2n[nH]c3ccc(-c4nnc[nH]4)cc23)c1
How it was run: as §1

[10] = compound: NCC(=O)Nc1ccc(-n2nc(C(F)(F)F)cc2-c2ccc3c(ccc4ccccc43)c2)cc1
How it was run: as §1

Measured: log2 fold change

TMEM268 isoform 3 (UniProt Q5VZI3)
UniProt Q5VZI3, sequence (Q5VZI3 whole entry, looked up): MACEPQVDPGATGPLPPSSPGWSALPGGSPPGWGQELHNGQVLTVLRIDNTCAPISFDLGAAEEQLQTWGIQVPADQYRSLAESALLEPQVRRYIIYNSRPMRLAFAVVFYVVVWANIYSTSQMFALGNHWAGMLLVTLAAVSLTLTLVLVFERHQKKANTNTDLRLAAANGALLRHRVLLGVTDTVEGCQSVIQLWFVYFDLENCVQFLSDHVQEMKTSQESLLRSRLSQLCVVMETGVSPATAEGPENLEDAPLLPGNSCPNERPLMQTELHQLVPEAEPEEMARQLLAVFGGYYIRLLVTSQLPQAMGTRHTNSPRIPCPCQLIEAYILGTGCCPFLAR
inactive: [1] 0.12 | [2] 0.057 | [3] -0.141 | [4] 0.059 | [5] 0.162 | [6] 0.084 | [7] -0.114 | [8] 0.174 | [9] -0.117

UBIAD1 (UniProt Q9Y5Z9)
UniProt Q9Y5Z9, sequence (Q9Y5Z9 whole entry, looked up): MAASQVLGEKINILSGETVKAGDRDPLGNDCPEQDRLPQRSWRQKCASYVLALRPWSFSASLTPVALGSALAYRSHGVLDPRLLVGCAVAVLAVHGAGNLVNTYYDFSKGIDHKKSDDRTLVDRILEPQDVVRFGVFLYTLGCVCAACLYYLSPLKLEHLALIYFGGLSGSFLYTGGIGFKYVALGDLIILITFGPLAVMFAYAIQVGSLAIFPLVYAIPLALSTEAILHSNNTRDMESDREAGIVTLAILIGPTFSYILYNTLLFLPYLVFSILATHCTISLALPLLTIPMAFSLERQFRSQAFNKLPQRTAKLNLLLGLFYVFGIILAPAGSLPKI
inactive: [1] -0.089 | [2] 0 | [3] 0.055 | [10] -0.122 | [4] -0.076 | [5] -0.075 | [6] -0.301 | [7] 0.013 | [9] 0.181

TXNIP (UniProt Q9H3M7)
UniProt Q9H3M7, sequence (Q9H3M7 whole entry, looked up): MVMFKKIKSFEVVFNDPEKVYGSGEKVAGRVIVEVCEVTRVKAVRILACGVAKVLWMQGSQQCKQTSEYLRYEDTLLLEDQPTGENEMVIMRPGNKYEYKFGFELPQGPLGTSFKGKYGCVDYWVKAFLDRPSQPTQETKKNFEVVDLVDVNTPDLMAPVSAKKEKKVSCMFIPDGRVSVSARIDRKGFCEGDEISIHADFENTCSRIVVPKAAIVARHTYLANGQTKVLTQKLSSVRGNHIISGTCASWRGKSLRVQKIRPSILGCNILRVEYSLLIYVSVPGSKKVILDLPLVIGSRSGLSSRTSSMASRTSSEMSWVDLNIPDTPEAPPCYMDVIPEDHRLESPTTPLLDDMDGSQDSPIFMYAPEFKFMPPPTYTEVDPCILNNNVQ
inactive: [1] 0.091 | [2] -0.024 | [3] 0.19 | [10] 0.007 | [4] -0.009 | [5] 0.018 | [6] 0.071 | [7] 0.115 | [8] -0.079 | [9] 0.005

TP53BP1 isoform 2 (UniProt Q12888)
inactive: [1] 0.014 | [2] -0.056 | [3] -0.072 | [10] -0.008 | [4] 0.018 | [5] 0.031 | [6] 0.074 | [7] 0.117 | [8] -0.035 | [9] -0.029

WARS1 (UniProt G3V277)
inactive: [1] 0.029 | [2] -0.52 | [3] -0.131 | [10] -0.302 | [4] 0.025 | [5] -0.047 | [7] 0.001

WEE1 (UniProt P30291)
UniProt P30291, sequence (P30291 whole entry, looked up): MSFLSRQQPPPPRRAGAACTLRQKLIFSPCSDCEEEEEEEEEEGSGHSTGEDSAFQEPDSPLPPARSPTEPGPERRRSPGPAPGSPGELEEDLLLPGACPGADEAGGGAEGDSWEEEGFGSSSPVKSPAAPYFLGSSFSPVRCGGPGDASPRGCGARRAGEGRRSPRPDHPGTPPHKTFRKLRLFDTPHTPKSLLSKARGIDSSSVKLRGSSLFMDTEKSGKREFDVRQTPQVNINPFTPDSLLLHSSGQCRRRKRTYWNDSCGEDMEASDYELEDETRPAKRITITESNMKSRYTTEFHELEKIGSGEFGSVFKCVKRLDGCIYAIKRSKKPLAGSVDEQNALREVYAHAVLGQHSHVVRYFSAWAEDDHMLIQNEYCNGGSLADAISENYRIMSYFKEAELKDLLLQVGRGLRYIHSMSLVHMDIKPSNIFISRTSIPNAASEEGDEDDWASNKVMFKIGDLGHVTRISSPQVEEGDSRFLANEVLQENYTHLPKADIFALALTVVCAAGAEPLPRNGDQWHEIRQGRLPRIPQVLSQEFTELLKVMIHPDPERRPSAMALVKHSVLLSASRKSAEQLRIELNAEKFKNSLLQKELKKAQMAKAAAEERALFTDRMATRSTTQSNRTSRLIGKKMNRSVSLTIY
inactive: [1] -0.455 | [2] 0.205 | [3] 0.04 | [10] -0.045 | [4] 0.47 | [5] 0.05 | [7] -0.122 | [8] 0.089

UFM1 (UniProt P61960)
inactive: [1] 0.045 | [2] -0.135 | [3] -0.073 | [10] -0.056 | [4] 0.004 | [6] 0.056 | [7] -0.033 | [8] -0.083 | [9] 0.015

VPS53 isoform 4 (UniProt Q5VIR6)
UniProt Q5VIR6, sequence (Q5VIR6 whole entry, looked up): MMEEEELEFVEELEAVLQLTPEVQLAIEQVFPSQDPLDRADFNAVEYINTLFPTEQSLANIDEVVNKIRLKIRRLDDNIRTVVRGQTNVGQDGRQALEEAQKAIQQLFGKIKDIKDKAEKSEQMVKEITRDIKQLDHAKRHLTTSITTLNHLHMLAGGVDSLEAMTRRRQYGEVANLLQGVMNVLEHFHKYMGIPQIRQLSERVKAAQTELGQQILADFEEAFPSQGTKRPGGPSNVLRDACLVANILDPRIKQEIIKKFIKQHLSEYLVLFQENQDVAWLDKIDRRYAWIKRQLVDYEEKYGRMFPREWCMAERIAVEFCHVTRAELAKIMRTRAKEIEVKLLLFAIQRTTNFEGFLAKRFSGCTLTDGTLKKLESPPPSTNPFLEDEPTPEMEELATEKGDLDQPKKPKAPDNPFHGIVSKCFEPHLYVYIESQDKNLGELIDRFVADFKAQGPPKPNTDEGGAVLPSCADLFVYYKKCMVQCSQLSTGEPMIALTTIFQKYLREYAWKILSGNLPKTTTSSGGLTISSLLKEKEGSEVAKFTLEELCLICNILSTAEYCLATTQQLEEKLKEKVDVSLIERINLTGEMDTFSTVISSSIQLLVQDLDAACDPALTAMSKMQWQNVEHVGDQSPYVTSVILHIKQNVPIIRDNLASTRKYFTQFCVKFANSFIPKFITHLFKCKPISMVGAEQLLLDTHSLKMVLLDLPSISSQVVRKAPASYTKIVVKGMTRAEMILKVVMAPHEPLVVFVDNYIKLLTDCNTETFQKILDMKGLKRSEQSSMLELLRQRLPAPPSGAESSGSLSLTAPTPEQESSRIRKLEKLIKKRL
inactive: [1] -0.036 | [2] -0.062 | [3] -0.105 | [10] -0.021 | [4] 0.052 | [5] 0.018 | [6] 0.025 | [7] 0.063 | [8] -0.066 | [9] -0.02

UBE2D1 (UniProt P51668)
UniProt P51668, sequence (P51668 whole entry, looked up): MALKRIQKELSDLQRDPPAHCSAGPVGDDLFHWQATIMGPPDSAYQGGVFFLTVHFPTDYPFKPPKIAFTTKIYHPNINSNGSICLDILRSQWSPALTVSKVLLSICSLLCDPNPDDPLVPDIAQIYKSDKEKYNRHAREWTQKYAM
inactive: [1] 0.119 | [2] 0.042 | [3] -0.143 | [10] -0.039 | [4] -0.168 | [5] 0.164 | [6] 0.062 | [7] 0.049 | [9] 0.011

TRAPPC3 (UniProt O43617)
inactive: [1] 0.017 | [2] -0.056 | [3] -0.145 | [10] -0.058 | [4] 0.022 | [5] 0.004 | [6] 0.038 | [7] 0.032 | [8] 0 | [9] -0.048

WDR62 isoform 4 (UniProt O43379)
UniProt O43379, sequence (O43379 whole entry, looked up): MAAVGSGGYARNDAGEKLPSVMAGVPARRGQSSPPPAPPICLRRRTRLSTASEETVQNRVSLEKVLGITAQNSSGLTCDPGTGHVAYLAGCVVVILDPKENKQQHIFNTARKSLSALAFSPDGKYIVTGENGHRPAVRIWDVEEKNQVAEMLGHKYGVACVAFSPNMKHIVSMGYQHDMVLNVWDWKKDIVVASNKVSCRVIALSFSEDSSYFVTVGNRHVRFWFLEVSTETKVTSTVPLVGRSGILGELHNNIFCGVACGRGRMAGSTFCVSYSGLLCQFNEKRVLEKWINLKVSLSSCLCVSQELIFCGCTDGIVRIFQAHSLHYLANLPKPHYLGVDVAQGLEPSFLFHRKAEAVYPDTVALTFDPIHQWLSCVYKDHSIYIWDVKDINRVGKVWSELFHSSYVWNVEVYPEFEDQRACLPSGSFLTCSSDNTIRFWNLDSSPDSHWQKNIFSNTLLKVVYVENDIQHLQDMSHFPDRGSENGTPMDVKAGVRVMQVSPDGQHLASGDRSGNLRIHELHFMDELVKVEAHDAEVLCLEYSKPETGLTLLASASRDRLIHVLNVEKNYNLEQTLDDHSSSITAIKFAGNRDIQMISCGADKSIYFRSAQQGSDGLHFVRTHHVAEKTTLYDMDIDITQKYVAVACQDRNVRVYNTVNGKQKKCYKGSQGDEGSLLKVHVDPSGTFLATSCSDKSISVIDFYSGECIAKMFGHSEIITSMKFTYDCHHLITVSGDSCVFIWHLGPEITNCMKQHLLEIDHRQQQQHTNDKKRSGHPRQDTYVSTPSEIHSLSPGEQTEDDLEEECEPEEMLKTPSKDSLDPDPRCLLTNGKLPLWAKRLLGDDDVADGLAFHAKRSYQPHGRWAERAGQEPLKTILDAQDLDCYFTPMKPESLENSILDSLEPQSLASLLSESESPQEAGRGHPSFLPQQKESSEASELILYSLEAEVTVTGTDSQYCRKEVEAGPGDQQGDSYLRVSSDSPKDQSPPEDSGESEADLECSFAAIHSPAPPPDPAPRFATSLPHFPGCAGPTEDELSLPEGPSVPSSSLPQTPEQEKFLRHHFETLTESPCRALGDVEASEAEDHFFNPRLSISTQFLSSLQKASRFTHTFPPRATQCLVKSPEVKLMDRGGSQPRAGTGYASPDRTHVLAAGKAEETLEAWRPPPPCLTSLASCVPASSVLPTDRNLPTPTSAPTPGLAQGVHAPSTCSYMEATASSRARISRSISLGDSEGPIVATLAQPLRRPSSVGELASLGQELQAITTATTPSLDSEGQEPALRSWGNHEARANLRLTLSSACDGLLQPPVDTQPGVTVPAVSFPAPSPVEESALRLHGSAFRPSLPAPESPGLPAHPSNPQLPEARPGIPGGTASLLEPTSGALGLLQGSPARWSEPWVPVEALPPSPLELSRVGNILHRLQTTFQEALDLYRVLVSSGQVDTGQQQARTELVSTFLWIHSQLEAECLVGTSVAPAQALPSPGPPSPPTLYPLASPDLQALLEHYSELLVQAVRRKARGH
inactive: [1] -0.07 | [2] -0.099 | [3] -0.052 | [10] -0.038 | [4] 0 | [5] 0.05 | [6] 0.054 | [7] 0.073 | [8] 0.01 | [9] -0.07

TMEM9 (UniProt Q9P0T7)
inactive: [1] -0.008 | [2] 0.047 | [3] -0.113 | [10] 0.063 | [4] -0.026 | [5] -0.053 | [6] 0.1 | [7] -0.044 | [8] -0.031 | [9] 0.065

WDR7 (UniProt Q9Y4E6)
inactive: [1] -0.227 | [2] -0.017 | [3] 0.104 | [10] -0.019 | [4] 0.008 | [5] 0.036 | [6] -0.125 | [7] 0.032 | [8] 0.119 | [9] -0.088

UCHL5 isoform 3 (UniProt Q9Y5K5)
UniProt Q9Y5K5, sequence (Q9Y5K5 whole entry, looked up): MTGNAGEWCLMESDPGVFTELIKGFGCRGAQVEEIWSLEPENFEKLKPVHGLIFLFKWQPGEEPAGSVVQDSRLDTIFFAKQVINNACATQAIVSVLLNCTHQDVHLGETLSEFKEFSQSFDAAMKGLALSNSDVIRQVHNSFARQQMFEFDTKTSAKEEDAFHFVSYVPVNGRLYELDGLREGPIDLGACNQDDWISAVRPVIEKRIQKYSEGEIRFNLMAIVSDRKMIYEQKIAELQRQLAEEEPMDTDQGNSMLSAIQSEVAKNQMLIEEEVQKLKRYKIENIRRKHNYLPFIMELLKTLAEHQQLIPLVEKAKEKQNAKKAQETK
inactive: [1] 0.037 | [2] 0.156 | [3] -0.277 | [10] 0.05 | [4] 0.098 | [6] 0.113 | [7] -0.002 | [8] -0.054 | [9] -0.028

TMEM41A (UniProt Q96HV5)
inactive: [1] -0.005 | [2] -0.053 | [3] 0.002 | [10] -0.066 | [4] -0.027 | [5] 0.09 | [6] 0.04 | [7] -0.015 | [8] -0.018 | [9] -0.059

TMEM106B (UniProt Q9NUM4)
inactive: [1] -0.042 | [2] -0.038 | [3] -0.056 | [10] -0.016 | [4] 0.008 | [5] -0.023 | [6] 0.022 | [7] 0.034 | [8] 0 | [9] 0.046

ULBP1 (UniProt Q9BZM6)
inactive: [1] -0.045 | [2] 0.026 | [3] -0.227 | [10] -0.039 | [4] 0.099 | [7] 0.013 | [8] -0.188

VPS37A (UniProt Q8NEZ2)
UniProt Q8NEZ2, sequence (Q8NEZ2 whole entry, looked up): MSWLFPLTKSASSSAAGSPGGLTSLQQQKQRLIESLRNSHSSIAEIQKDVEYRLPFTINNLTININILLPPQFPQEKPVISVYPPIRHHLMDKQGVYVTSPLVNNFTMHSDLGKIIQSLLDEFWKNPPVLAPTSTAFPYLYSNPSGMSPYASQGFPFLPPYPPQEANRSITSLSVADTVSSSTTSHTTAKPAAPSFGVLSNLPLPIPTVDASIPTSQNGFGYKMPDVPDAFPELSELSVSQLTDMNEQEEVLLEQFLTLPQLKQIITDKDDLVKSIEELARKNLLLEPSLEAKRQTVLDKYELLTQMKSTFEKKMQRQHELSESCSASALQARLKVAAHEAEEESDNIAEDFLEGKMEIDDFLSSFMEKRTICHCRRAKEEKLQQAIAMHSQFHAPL
inactive: [1] -0.066 | [2] -0.021 | [3] -0.317 | [10] -0.051 | [4] 0.121 | [5] 0.113 | [7] 0.02 | [8] -0.198

TRIM44 (UniProt Q96DX7)
inactive: [1] 0 | [2] -0.037 | [3] -0.048 | [10] 0.02 | [4] -0.048 | [5] 0.015 | [6] 0.008 | [7] 0.045 | [9] -0.083

XRCC5 (UniProt P13010)
inactive: [1] -0.024 | [2] -0.172 | [3] -0.122 | [10] -0.058 | [4] 0.155 | [5] 0.151 | [6] 0.163 | [7] 0.019 | [8] -0.096 | [9] -0.041

U2AF1 isoform 2 (UniProt Q01081)
inactive: [1] -0.174 | [2] -0.017 | [3] 0.058 | [10] -0.096 | [4] -0.013 | [5] -0.021 | [6] 0.039 | [7] -0.034 | [8] -0.039 | [9] -0.093

XIAP (UniProt P98170)
inactive: [1] -0.004 | [2] -0.12 | [3] -0.113 | [10] -0.001 | [4] 0.009 | [5] 0.053 | [6] 0.091 | [7] -0.029 | [8] -0.047 | [9] -0.106

VPS18 (UniProt Q9P253)
inactive: [1] 0.019 | [2] -0.13 | [3] -0.216 | [10] 0.079 | [4] 0.08 | [5] 0.089 | [6] 0.009 | [7] 0.005 | [8] 0.023 | [9] 0.005

UNC119B (UniProt A6NIH7)
inactive: [1] -0.094 | [2] 0.039 | [3] 0.146 | [10] 0.038 | [4] 0.012 | [5] -0.055 | [6] 0.043 | [7] 0.031 | [9] 0.005
